# Reference: PubChem BioAssay AID2685 (National Center for Advancing Translational Sciences (NCATS), 2010)
# Hit rate of the full screen: of about 320,000 compounds, about 2,100 (0.66%) were called active. About 53% were inconclusive and are not listed. Calls come from the whole dose curve; as a rule, active = well fitted inhibition curve with a large enough effect in the signal ratio, with a control signal flat (not every such curve was filed as active); inconclusive = small, poorly fitted or top-dose-only effect, or effect the other way, or a change in a side signal; inactive = flat fitted curve, though single readings scatter; the % refers to the signal ratio. The list comes from a sample in which actives are over-represented; it also holds similar structures and randomly drawn compounds.
# Assay: qHTS Assay for Lipid Storage Modulators in Drosophila S3 Cells;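 for cell number change: cells counted by Cell Tracker Red CMTPX staining in the red channel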; for lipid storage change, negative = inhibition: % is set by controls: 0 for no effect and ±100 for the full control effect
# Conditions: BODIPY lipid droplet fluorescence, 18-24 h, cells fed with added oleic acid; cell number change: measured here: cell count max response; series mostly up to 46.1 µM
# In short: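 Laser-scanning cytometry quantifies lipid droplet accumulation (500–530 nm total intensity; droplet/cell object ratio) in oleic acid-fed (400 uM added) Drosophila S3 cells treated with a concentration series. 20 uM Triacsin C defined 100% inhibition.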
# Potency is the fitted concentration of half-maximal effect.
Compound,Potency,cell number change,outcome,"lipid storage change, negative = inhibition"
CC(=O)c1ccc(S(=O)(=O)N2CCN(CC(=O)Nc3ccccc3C(=O)NC3CC3)CC2)cc1,6.51 µM (active),-1.96%,–,–
O=C(O)c1ccc(-n2ccnc2)c([N+](=O)[O-])c1,inactive,9.03%,–,–
CC(C(=O)Nc1ccc2c(c1)OCCO2)N(C)Cc1c(F)cccc1Cl (centres undefined),inactive,–,–,–
Cn1cc(CNC(=O)c2ccc(OC3CCN(Cc4ccccn4)CC3)cc2)cn1,inactive,–,–,–
CC(C)[C@H](NC(=O)NC1CCN(Cc2ccccc2)CC1)C(=O)O,inactive,11.2%,–,–
Cc1ccc(C(CNS(=O)(=O)c2ccccc2)N2CCN(C)CC2)cc1 (centres undefined),–,–,inactive [at 0.0737 µM],–
CC(O)/C=C/c1ccc2ccccc2n1 (centres undefined),inactive,-12.5%,–,–
CC(C)CN1CCN(Cc2cnc(N3CCOCC3)s2)CC1CCO (centres undefined),inactive,24.7%,–,–
CCOC(=O)C1=C(C)NC(C)=C(C(=O)OCC)C1C,inactive,8.56%,–,–
c1csc(Cc2nc3ccccc3[nH]2)c1,inactive,–,–,–
Cc1ccc2c(c1)C1CN(C)CCC1N2S(=O)(=O)c1ccc(C#N)cc1 (centres undefined),inactive,-11.9%,–,–
Clc1ccc(C2=Nn3c(nnc3-c3cccnc3)SC2)s1,inactive,-22.1%,–,–
COc1cc2c(cc1OC)C1Cc3ccc(OC)c(OC)c3C[N+]1([O-])CC2 (centres undefined),inactive,8.62%,–,–
O=C(O)c1c(Cl)cccc1Cl,inactive,4.08%,–,–
CCOC(=O)C1CCCN(C(=O)c2cc3ncc(Br)cn3n2)C1 (centres undefined),inactive,5.95%,–,–
COc1ccccc1NC(=O)c1sc(Cl)nc1C,inactive,1.65%,–,–
O=C(O)c1cc([N+](=O)[O-])ccc1N1CCC(Cc2ccccc2)CC1,inactive,4.05%,–,–
O=C(Cn1cc([N+](=O)[O-])cn1)Nc1nccs1,inactive,10.2%,–,–
O=C(O)c1cc2ncc(-c3[nH]ncc3[N+](=O)[O-])cn2n1,inactive,25.8%,–,–
Cc1ccc(C(C)C)c(OCC(=O)NNC(=O)CC2OC(=O)c3ccccc32)c1 (centres undefined),–,–,inactive [at 0.0737 µM],–
CN1C(=S)SC(N(O)C(=O)Nc2ccc(Cl)c(Cl)c2)C1(C)C (centres undefined),inactive,-15%,–,–
CC(C)N1C(=O)N(c2ccccc2)C(C)(O)CC1(C)C (centres undefined),inactive,–,–,–
Cc1c(C(=O)NCCN(C)C)oc2ccc(S(=O)(=O)N3CCCC3)cc12,0.116 µM (active),13.1%,–,–

Compound,Potency,cell number change,outcome,"lipid storage change, negative = inhibition"
N#Cc1ccsc1NC(=O)CSc1nnc(-c2ccccc2)o1,inactive,20.1%,–,–
COC(=O)C(NC(=O)c1ccc(F)cc1)(Nc1ncc(S(=O)(=O)c2ccc([N+](=O)[O-])cc2)s1)C(F)(F)F (centres undefined),inactive,0.5%,–,–
CCOc1ccc(NC(=O)C2CCC(CNc3c(N4CCCCC4)c(=O)c3=O)CC2)cc1 (centres undefined),inactive,–,–,–
Cc1onc(-c2ccccc2Cl)c1C(=O)Nc1ccccc1,inactive,6.9%,–,–
CCn1c(CSc2nc(C)cs2)nc2cc(S(=O)(=O)N(C)C)ccc21,inactive,-5.93%,–,–
O=C1CC(=O)N(CCc2ccccc2)C(=O)N1CCc1ccccc1,inactive,-9.18%,–,–
COc1ccc(C(C)N2CC34C=CC(O3)C(C(=O)OCC(C)C)C4C2=O)cc1 (centres undefined),inactive,-0.854%,–,–
CC(C)(C)c1nc(CN2CCCCC2)cc(CN2CCCCC2)c1O,20.6 µM (active),-1.12%,–,–
O=C(O)c1ccc(-c2nnc(-c3cccc(Br)c3)o2)cc1,inactive,12.2%,–,–
CN(C)c1ccc(C(=O)N2CCCC(CCC(=O)N3CCN(c4ccccn4)CC3)C2)cc1 (centres undefined),inactive,-25.3%,–,–
O=C(CN1CCOC1=O)N1CCCC(N2CCN(c3cccc(C(F)(F)F)c3)CC2)C1 (centres undefined),inactive,-10.2%,–,–
COc1ccc(OC)c(NC(=O)c2cc(-c3c(C)cc(C)cc3O)n[nH]2)c1,0.206 µM (active),13.7%,–,–
CC(=O)NC(Cc1ccccc1F)C(=O)NC1CCN(C(=O)NCc2ccccc2)CC1 (centres undefined),6.51 µM (active),-14.1%,–,–
CC1=NOC(=O)/C1=C/c1ccc(N(C)C)cc1,inactive,-16.6%,–,–
Cc1cc(C(=O)Nc2cccc(NC(=O)c3ccco3)c2)ccc1[N+](=O)[O-],1.84 µM (active),-29.7%,–,–
CCCCn1c(-c2cccc3ccccc23)nc2cc3[nH]c(=O)c(C(C)C)nc3cc21,20.6 µM (active),-23%,–,–
CCN(CC)S(=O)(=O)c1ccc(N2CCOCC2)c(NS(=O)(=O)c2ccc(C)c(C)c2)c1,inactive,16%,–,–
c1cncc(CNc2ncnc3sccc23)c1,inactive,-4.09%,–,–
O=C(C#Cc1ccccc1)Nc1ccc(F)cc1,inactive,-2.07%,–,–
CC1(C)Cc2c(c(-c3ccccc3)nc3sc4c(=O)[nH]c(=S)[nH]c4c23)CO1,inactive,–,–,–
O=C(NCc1ccccc1)c1ccc(Cl)nc1,inactive,10%,–,–
Cc1cc(C)n(CC(O)CN2C(=O)NC(C)(C)C2=O)n1 (centres undefined),inactive,7.08%,–,–
O=C(C1CC1)N1CCN(c2ccc(O)cc2)CC1,inactive,22.2%,–,–

Compound,Potency,cell number change,outcome,"lipid storage change, negative = inhibition"
COc1cc(NC(=O)c2ccc([N+](=O)[O-])cc2)c(OC)cc1NC(=O)CC(C)C,inactive,14.3%,–,–
Cc1cc(C(c2nnnn2Cc2ccccc2)N2CCOCC2)c(C)n1-c1ccc2c(c1)OCO2 (centres undefined),inactive,-6.63%,–,–
COc1cc(C(=O)O)ccc1OCC(=O)N1CCOCC1,inactive,-12%,–,–
CN(C)C(CNC(=O)CN1C(=O)NC2(CCc3ccccc32)C1=O)c1ccco1 (centres undefined),inactive,6.97%,–,–
COc1ccc(OC)c(C(=O)COC(=O)C(CCSC)NC(=O)COc2ccccc2)c1 (centres undefined),inactive,–,–,–
COc1ccc(OCC(=O)NCCCn2ccnc2)cc1,inactive,17.2%,–,–
O=C(OCCCN=C1NS(=O)(=O)c2ccccc21)c1ccc(F)cc1,inactive,-17.4%,–,–
CCOC(=O)N1CCN(C(=O)CCc2cc(OC)c(OC)c(OC)c2)CC1,inactive,18.4%,–,–
COc1ccc(CNC(=O)[C@H](C)NC(=O)C2CCN(S(=O)(=O)c3ccc(F)cc3)CC2)cc1,18.4 µM (active),3.44%,–,–
COc1ccc(C2(c3ccc(OC)cc3)NC(=O)N(CC(=O)Nc3ccccc3)C2=O)cc1,inactive,10.9%,–,–
O=C(O)CC1C(=O)NCCN1CCCc1ccccc1 (centres undefined),inactive,–,–,–
O=C(COc1ccc2c3c(c(=O)oc2c1)CCC3)N1CCN(c2ccccc2)CC1,inactive,28.4%,–,–
COc1ccc(CN(C)S(=O)(=O)c2nnc(NC(=O)c3ccccc3OC)s2)cc1OC,inactive,-3.88%,–,–
CS(=O)(=O)Oc1ccc(/C=C2\C(=N)N3N=C(CC(=O)N4CCOCC4)SC3=NC2=O)cc1Cl,inactive,6.05%,–,–
COc1ccc(/C(O)=C2/C(=O)C(=O)N(CCCN(C)C)C2c2ccccc2)cc1Cl (centres undefined),13 µM (active),2.04%,–,–
CC(C)(C)[C@H]1CCC(=O)N([C@H](CN=[N+]=[N-])Cc2ccccc2)CC1,inactive,22%,–,–
Cn1nnnc1SCCNCc1cc(Cl)ccc1OCc1ccccc1,5.8 µM (active),3.31%,–,–
Cc1ccc(C(=O)/C=C/N(C)C)o1,inactive,-4.62%,–,–
CCCNS(=O)(=O)c1cccc2cccnc12,–,2.48%,–,-0.974% [at 9.22 µM] (inactive)
Cc1cc(C)nc(NC(=O)/C=C/c2cccs2)c1,inactive,-8.29%,–,–
Cc1nn(Cc2ccc(Cl)cc2)c(C)c1NC(=O)CCCn1nc(C)c([N+](=O)[O-])c1C,2.31 µM (active),3.25%,–,–
COCCn1c(SCC(=O)c2c(N)n(C3CC3)c(=O)[nH]c2=O)nnc1-c1ccc(Cl)cc1,inactive,-5.22%,–,–
O=C(Oc1ccccc1)c1c(Cl)cccc1P(=O)(O)O,3.66 µM (active),3.12%,–,–

Compound,Potency,cell number change,outcome,"lipid storage change, negative = inhibition"
c1ccc2c(c1)CCc1c(-c3ccncc3)n[nH]c1-2,18.4 µM (active),7.47%,–,–
C=CCOc1ccc(C(=O)Nc2ccccc2C(=O)NCc2cccnc2)cc1,3.26 µM (active),18.4%,–,–
COc1cc(OC)cc(C(=O)OCC(=O)Nc2sccc2C(N)=O)c1,inactive,2.18%,–,–
COc1ccc(CCNC(=O)Cn2cccc2C(=O)c2ccccc2)c(OC)c1,inactive,6.75%,–,–
COc1ccccc1NC(=O)Nc1ccc(Br)cn1,inactive,-23.3%,–,–
Cc1cccc(N2CC(C(=O)NCCC3=CCCCC3)CC2=O)c1C (centres undefined),inactive,–,–,–
Cc1cc[n+]2c3c(cccc13)CCC2,inactive,21.6%,–,–
Cc1cccn2c(=O)c3cc(C(=O)NCCCN4CCCC4=O)n(C)c3nc12,inactive,–,–,–
CCN(Cc1ccncc1)C(=O)c1cc(COc2ccc(F)cc2F)on1,inactive,-20.5%,–,–
O=C(NC(C(=O)c1ccccc1)n1cnccc1=O)c1ccccc1 (centres undefined),inactive,-10.1%,–,–
O=C(c1ccc(Cl)cc1)c1ccc(CN2C(=O)c3ccccc3C2=O)o1,inactive,8.92%,–,–
N#Cc1nc(COc2ccc(Cl)cc2)oc1N1CCCC1,23.1 µM (active),-31%,–,–
Cc1cc(/C=C2/C(=O)N(C)C(=S)N2C)ccc1N1CCCC1,4.47 µM (active),-25.4%,–,–
CC(=O)c1ccc(NC(=O)CCNC(=O)c2ccccc2Cl)cc1,inactive,–,–,–
CCc1ccc(NC(=O)c2nc(S(=O)(=O)Cc3ccccc3)ncc2Cl)cc1,1.16 µM (active),-18.2%,–,–
COc1ccccc1N1CCN(C(=O)c2c(C)cc(=O)oc2C)CC1,inactive,-3.57%,–,–
COc1ccccc1NC(=O)CC(NC1CCCCC1)C(=O)O (centres undefined),inactive,3.03%,–,–
C=CCn1c(=O)c2c(nc(-n3nc(C)cc3C)n2C)n(C)c1=O,inactive,–,–,–
O=C(COc1ccccc1[N+](=O)[O-])Nc1cc(C(=O)O)cc(C(=O)O)c1,inactive,-6.55%,–,–
CCc1ccc(NC(=O)CSc2nc(=O)n(CCCN3CCOCC3)c3c2CCCC3)cc1,14.6 µM (active),-8.01%,–,–
